Screens: PubChem BioAssay, National Center for Advancing Translational Sciences (NCATS)
IL-1B inflam inh – inhibitors of inflammasome signaling (IL-1 beta secretion) | THP-1 LPS/ATP IL-1B secretion, AlphaLISA, 16 h; hits give low values | 360,000 tested, 4.7% active | activity change, % at 57.5 µM | AID 743279; in the data active = activity change below about -50%; inconclusive = mostly about -30% to -49%; note: % is set by controls: 0 for no effect and ±100 for the full control effect
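THP-1 cells pretreated 1 hr with compounds (up to 57.5 uM final), then stimulated with LPS (250 ng/mL final) plus ATP (1.25 mM final); secreted IL-1B measured by AlphaLISA after 16 hr, decreased signal indicating inhibition.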
Gal4-VP16 FLuc – Gal4-VP16 reporter inhibition counter-screen. Drosophila S2 Gal4-VP16 UAS-luciferase, luminescence, 20 h. Potency, µM (doses to about 53.6 µM), inactives show at the top dose activity, negative = inhibition, hits mostly inhibitors. 310,000 tested, 3.5% active. AID 2546;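 note: Gal4-VP16 expression switched on by copper sulfate through the metallothionein promoter; potency is the fitted concentration of half-maximal effect; % is set by controls: 0 for no effect and ±100 for the full control effect; nearly all actives have a fitted effect of over 50% in size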
RORg inh – blocks mouse ROR gamma transcriptional activity; Potency, µM (series often up to 53.6 µM), for inactives: at the highest dose activity change, negative = inhibition, actives largely listed as inhibitors; P51450; AID 2551; 310,000 tested, 5.4% active; Drosophila S2 Gal4-RORgamma UAS-luciferase reporter, 20 h; note: potency is the fitted concentration of half-maximal effect; % is set by controls: 0 for no effect and ±100 for the full control effect; nearly all actives have a fitted effect of over 60% in size
Target sequence (P51450 whole entry, looked up, the tested form may be a part): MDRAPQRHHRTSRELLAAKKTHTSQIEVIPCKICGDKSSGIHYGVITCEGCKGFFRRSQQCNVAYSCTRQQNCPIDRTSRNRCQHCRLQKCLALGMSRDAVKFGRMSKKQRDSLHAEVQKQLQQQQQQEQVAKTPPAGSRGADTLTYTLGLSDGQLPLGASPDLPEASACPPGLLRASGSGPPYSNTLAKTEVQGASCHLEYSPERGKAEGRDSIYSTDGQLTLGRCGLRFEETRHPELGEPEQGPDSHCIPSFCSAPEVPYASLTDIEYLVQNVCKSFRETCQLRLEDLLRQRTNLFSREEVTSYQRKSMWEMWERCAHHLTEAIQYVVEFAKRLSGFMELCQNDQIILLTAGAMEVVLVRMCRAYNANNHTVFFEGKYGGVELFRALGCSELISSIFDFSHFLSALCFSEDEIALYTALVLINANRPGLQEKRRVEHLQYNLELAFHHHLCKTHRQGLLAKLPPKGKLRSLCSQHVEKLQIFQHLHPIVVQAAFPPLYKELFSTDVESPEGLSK
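Read-out: Photinus luciferase luminescence; inhibitors lower reporter signal. Insect Schneider cells with Gal4-ROR gamma fusion under metallothionein promoter, UAS reporter; 700 uM final copper sulfate induction, 20 hr, ambient temperature.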
SW480 rerep – inducers of DNA re-replication in SW480 colon cancer cells. SW480 DNA re-replication, Hoechst DNA content imaging, 48 h. Potency, µM (titrated, usually from 46.1 µM), for inactives: at the highest dose re-replication activation, actives largely listed as activators. 340,000 tested, 1.8% active. AID 624297; note: potency is the fitted concentration of half-maximal effect; % of control where 0% means no effect; nearly all actives have a fitted effect of over 55% in size
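Quantitative HTS format with DMSO vehicle controls; 48 hr drug incubation at 37 C, then 40 min Hoechst staining and scanning imager measurement at 405 nm excitation.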
MCF10A rereplic – inducers of DNA re-replication in MCF 10A breast cells; MCF 10A DNA re-replication, Hoechst nuclear intensity, 48 h; 350,000 tested, 2.9% active; Potency, µM (top dose mostly 46.1 µM), inactives show top-dose activity, positive = re-replication, hits mostly activators; AID 624296; note: potency is the fitted concentration of half-maximal effect; % of control where 0% means no effect; nearly all actives have a fitted effect of over 50% in size
An asterisk follows results filed as active; ? = inconclusive; . = no result shown; [ ] = dose if it differs, or a comment. Only some compounds are listed: those with a hit (about 11% of all), similar ones and a draw of the others. Unless noted, calls come from the whole dose curve; as a rule, active = well fitted curve in the direction sought with a large enough effect; inconclusive = small, poorly fitted or top-dose-only effect, or another doubt; inactive = no such curve, though single readings can be large; an effect the other way counts as inactive or inconclusive.

SMILES	IL-1B inflam inh	Gal4-VP16 FLuc	RORg inh	SW480 rerep	MCF10A rereplic
COc1cc(/C=C(\C#N)c2nc3ccccc3[nH]2)cc(Br)c1OCc1ccc(F)cc1	2	-20%	28%	?	8.2µM*
CCCNC(=O)C1(C)CCN1C(=O)c1cc(C)n(C)n1 (centres undefined)	25	.	.	.	.
O=C(OCC(=O)N1CCCCC1)c1ccc2c(c1)C(=O)N(Cc1ccco1)C2=O	5	.	.	-18%	2%
O=C(CCS(=O)(=O)c1ccccc1)Nc1nc(-c2ccc(F)cc2)cs1	-77*	?	-42%	?	26%
O=C(CN1C(=O)C2CC=CCC2C1=O)Nc1nc(-c2ccc(F)c(F)c2)cs1 (centres undefined)	-6	.	.	1%	6%
O=c1c(-c2ccccc2)nc2cnc(Oc3cccc(Cl)c3)nc2n1C[C@H]1CCCO1	.	-6%	43%	.	.
O=C(CCl)Nc1cccc(Oc2cnccn2)c1	-88*	?	?	51%	?
O=C(NNC(=S)NCc1ccco1)c1ccc(Cl)s1	15	-12%	1.8µM*	0%	11%
CCOC(=O)c1c(-c2ccc(F)cc2)csc1/N=C/N(C)C	-87*	-15%	6%	?	6%
COCCN=c1scc(-c2cc(OC)ccc2OC)n1/N=C/c1c[nH]c2ccccc12	-50*	-8%	?	27%	?
COc1cccc(/C=N/Nc2nc(N3CCCC3)nc(N3CCCC3)n2)c1O	-100*	?	10µM*	2%	-3%
Cc1ccc(NC(=O)CSC(N)=O)cc1Cl	-51*	?	-3%	0%	-4%
COc1cc(NC(=O)CN2CCN(CC(=O)Nc3ccccc3OC)CC2)cc(OC)c1	-10	-7%	14%	0%	?
CN1CCN(C(=O)CCCN2C(=O)/C(=C/c3cccc(Br)c3)SC2=S)CC1	-100*	-6%	?	?	23µM*
COc1ccc(C2NC(=O)NC(C)=C2C(=O)OC2CCCCC2)cc1 (centres undefined)	-25	.	.	.	.
Cc1cc(N2CCN(C(=O)c3ccco3)CC2)n2nc(-c3cccc(Cl)c3)cc2n1	-66*	?	?	12%	?
CCOC(=O)C1=CCN(S(=O)(=O)c2ccc(Cl)cc2)C1c1ccccc1 (centres undefined)	8	.	.	.	.
Cn1c(SCC(=O)Nc2ccc(Cl)cn2)nnc1C1CC1	-78*	4%	31%	-4%	4%
CCCCCCCCN1C(=O)[C@H](CC(=O)NCc2ccc(OC)c(OC)c2)C[C@@]2(C(=O)OCC)CCC=C12	-77*	.	.	.	.
CNCCCCc1cnc(C)c2[nH]c3ccccc3c12	.	-4%	-30%	.	.
COc1ccc2c(Cl)c(C(=O)NN)sc2c1	?	?	11µM*	?	?
COc1ccc(NC(=O)/C=C2\SC(=O)NC2=O)cc1	-51*	3%	-1%	-4%	20%
COC(=O)/C=c1/s/c(=C(/C#N)C(=O)N2CCCCC2)n(-c2ccccc2)c1=O	5	0%	-4%	0.33µM*	13%
Cc1nc2ccc(Br)cc2c2c1CC(CBr)O2 (centres undefined)	-74*	1%	23%	4%	7%
O=C(c1cc(C(F)(F)F)cc(C(F)(F)F)c1)N1CCC[C@@]2(CCN(Cc3nccs3)C2)C1	.	15%	-9%	.	.
SMILES	IL-1B inflam inh	Gal4-VP16 FLuc	RORg inh	SW480 rerep	MCF10A rereplic
COc1cccc(-c2nc(CS(=O)(=O)CC(=O)Nc3ccccc3Cl)c(C)o2)c1	21	-16%	5%	0%	4%
S=C(NCCc1ccccc1)Nc1ccccc1Cl	-10	10µM*	5.6µM*	-2%	8%
COc1cccc(C(=O)OCC(=O)NC(=O)NC2CCCC2)c1O	28	6%	-23%	1%	-39%
Cc1ccccc1Oc1nc2c(C)cccn2c(=O)c1/C=C(\C#N)C(=O)NC1CCS(=O)(=O)C1 (centres undefined)	-97*	-13%	24%	2%	?
COCCOC(=O)c1c(C)oc2ccc(NS(=O)(=O)c3ccccc3)cc12	-5	2%	37%	-7%	-3%
COc1ccc(OCC(=O)N/N=C(\C)c2ccc(OC)cc2)cc1	-10	-3%	38%	-6%	-3%
CC(C(=O)O)C1CCC2C3CC=C4CC(O)CC[C@@]4(C)C3CC[C@]12C (some centres undefined)	.	3%	-21%	.	.
O=C(CN1C(=O)S/C(=C\c2cccc(Cl)c2)C1=O)NC1C=CS(=O)(=O)C1 (centres undefined)	-67*	-1%	7.9µM*	?	9.2µM*
Cc1ccc(NS(=O)(=O)c2ccc3c(c2)n(C)c(=O)n3C)c(C)c1	-54*	4%	12%	-3%	9%
COc1cccc(NC(=S)N(CCCN2CCC(C)CC2)Cc2cccs2)c1	-23	18%	-23%	0%	7%
O=C(Oc1ccc(Br)cc1C(=O)/C=C/c1ccccc1F)c1ccco1	-98*	.	.	?	?
